Data reported in PubChem BioAssay (NCI).
The panel holds about 83,000 compounds, 20% with a hit somewhere; the sample as a whole holds those more often.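 Plates (96-well) were seeded with cells, treated with compound at one concentration, and incubated for 48 hours before percent growth was determined.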 A number with no mark means an inactive call. Activity calls are given as the source filed them. How the source made its calls: active means growth percent below 10; inactive means the rest.

Assays:
Test in all cases: NCI-60 one-dose screen, 48 h (100 = growth as untreated, 0 = no growth, -100 = all killed)
Conditions in all cases: 10 µM unless noted
NCI-H23 lung = system: NCI-H23 lung
NCI-H226 lung = system: NCI-H226 lung
HOP-62 NSCLC = system: HOP-62 NSCLC
NCI-H460 lung = system: NCI-H460 lung
HOP-92 NSCLC = system: HOP-92 NSCLC
NCI-H522 lung = system: NCI-H522 lung
A549/ATCC NSCLC = system: A549/ATCC NSCLC
786-0 renal = system: 786-0 renal
COLO 205 colon = system: COLO 205 colon

Compound	growth (NCI-H23 lung)	growth (NCI-H226 lung)	growth (HOP-62 NSCLC)	growth (NCI-H460 lung)	growth (HOP-92 NSCLC)	growth (NCI-H522 lung)	growth (A549/ATCC NSCLC)	growth (786-0 renal)	growth (COLO 205 colon)
CN1CCN(CCOc2ccc(-c3cnc4c(-c5ccc(C(F)(F)F)cc5)cnn4c3)cc2)CC1	48.5%	87.8%	37.5%	-50.3% (active)	40.4%	44.4%	-41.1% (active)	-57.3% (active)	-55.7% (active)
CC12CCC(/C(=C/NNc3ccc([N+](=O)[O-])cc3[N+](=O)[O-])C1=O)C2(C)C (stereo unspecified)	78.1%	87.1%	100%	45.1%	79.7%	36.2%	77.9%	96.4%	91.4%
O=C(N/N=C/c1ccc(Cl)cc1Cl)c1ccc2nc(-c3ccc(Cl)cc3)[nH]c2c1	-0.367% (active)	99.3%	8.05% (active)	-33.6% (active)	28.1%	63.2%	-26.7% (active)	-42.1% (active)	-23.9% (active)
CN1CCN(Cc2ccc(NC(=O)c3cncc(C#Cc4cnn5ccccc45)c3)cc2C(F)(F)F)CC1	-43.9% (active)	-11.6% (active)	-15.4% (active)	-22.5% (active)	-7.15% (active)	-14.7% (active)	4.64% (active)	4.29% (active)	-33.6% (active)
Cc1ccc(/C=C(\C#N)C(=O)Nc2ncc(Cc3cc(Cl)ccc3Cl)s2)o1	67.1%	90.1%	41.6%	–	77%	48.6%	39.8%	46.9%	102%
COc1cccc2c(N=NC(=O)c3ccc(S(N)(=O)=O)cc3)c(O)[nH]c12	99.4%	95.8%	102%	104%	118%	87.1%	95.5%	95.6%	109%
Cc1cc2nc(-c3c(-c4ccc(F)cc4)nc4sccn34)[nH]c2cc1C	94%	97.5%	108%	106%	86.1%	85%	95.6%	86.3%	105%
N#CC(C#N)N=Nc1ccc(Cl)cc1Cl	86.2%	97.7%	80.7%	105%	-26.5% (active)	39.3%	105%	91.2%	67.2%
Cn1cc(-c2csc(-c3cn(C(=O)OC(C)(C)C)c4ccccc34)n2)c2ccnc(Cl)c21	57.1%	46.4%	72.4%	22.4%	58.5%	50%	26.8%	67.2%	39.8%
CC[C@H](CC[C@@H](C)[C@H]1CC[C@H]2[C@@H]3CC[C@@H]4CC(=O)/C(=C\c5ccncc5)C[C@]4(C)[C@H]3CC[C@]12C)C(C)C	99.4%	103%	99.3%	109%	91.5%	95.3%	99.2%	95.7%	107%
O=C(Cn1nnc([N+](=O)[O-])n1)c1ccccc1	96.5%	112%	94.8%	93.2%	63.6%	86.9%	87%	102%	100%
O=C(CCCCNC(=O)c1cc(=O)c(O)co1)Nc1ccccc1	86.2%	102%	118%	99.5%	59.1%	-5.93% (active)	104%	101%	67.7%
Fc1ccc2c(c1)c(-c1nc(-c3c[nH]c4ncccc34)cs1)cn2CCCN1CCOCC1	76%	59.3%	49.9%	37.8%	23.5%	41.3%	42.6%	57.3%	18.1%
COc1cc(-c2nc3occn3c2-c2ccnc(NCCCNS(=O)(=O)c3ccccc3)n2)ccc1F	45.6%	18.4%	73.9%	47.8%	63.4%	26.6%	38%	63.8%	28.8%
Cc1ccc(/C=C/C(=O)c2ccc(NC(=O)CSc3nc4c([nH]3)c(=O)n(C)c(=O)n4C)cc2)c(C)c1	57.9%	47.2%	20.4%	24.5%	-35.2% (active)	32.5%	33.6%	36%	84.8%
COc1ccc(C(C)=O)cc1S(N)(=O)=O	98.2%	101%	112%	104%	92%	75.6%	88%	89.4%	115%
C=C1C(=O)O[C@H]2[C@H]1CC/C(CNC(=O)c1cc3ccccc3[nH]1)=C\CC[C@@]1(C)O[C@@H]21	-42.3% (active)	-42.9% (active)	9.39% (active)	-19.7% (active)	-51.1% (active)	-75.4% (active)	9.2% (active)	-67.3% (active)	-83.3% (active)
O=C(O)c1cccc(N/C=C/C(=O)c2cc3cc(Br)ccc3oc2=O)c1	98.1%	94.6%	93.7%	97%	103%	91.8%	92.4%	99.4%	110%
C=C1C(=O)O[C@H]2[C@H]1CC/C(COC(=O)NCCCCCCCCNC(=O)OC/C1=C/CC[C@@]3(C)O[C@H]3[C@H]3OC(=O)C(=C)[C@@H]3CC1)=C\CC[C@@]1(C)O[C@@H]21	-53.6% (active)	-84.2% (active)	-38.2% (active)	-51.1% (active)	-83.2% (active)	–	2.89% (active)	-89.9% (active)	-64.9% (active)
COc1ccc2cc(-c3cnc4nonc4n3)ccc2c1	30.6%	52.6%	37.4%	74.4%	80.8%	7.22% (active)	36%	41.4%	16.8%
CCOC(=O)C1=C(c2ccccc2)N=c2s/c(=C/c3ccc(Br)cc3)c(=O)n2C1c1ccc(O)cc1 (stereo unspecified)	95.4%	86.6%	105%	94.1%	71.2%	87.9%	80.2%	77.4%	118%
CC1(C)O[C@H]2OC3CCC(=O)CC3(O)[C@H]2O1 (stereo partly specified)	99.2%	102%	95.8%	–	79.8%	92.4%	95.9%	99.5%	105%
COCC[C@H]1CCC/C=C/[C@@H]2C[C@H](O)C[C@H]2[C@H](O)/C=C/C(=O)O1	6.07% (active)	-40.4% (active)	31.5%	15.1%	-8.55% (active)	-28.6% (active)	13.6%	-45.9% (active)	-64.4% (active)
COc1cccc(OC)c1Oc1c(-c2nc3ccccc3s2)c(C)nn1-c1ccccc1	74.4%	79.9%	70.4%	78.8%	62.2%	68.3%	67.4%	91.4%	98.4%
Cc1cccc(NC(=O)CSc2nc3ccc([N+](=O)[O-])cc3[nH]2)c1	69.7%	71%	115%	84.7%	21%	61%	82.7%	84.8%	90.1%
Nc1ccc([N+](=O)[O-])cc1N=C/C=C/c1ccccc1	76.9%	72%	88%	54%	82.2%	10.8%	72.7%	78.6%	65.5%
